Reference: the supplement of paper PMC13380429

Legend:
[1] = test system: Vero E6 infected with SARS-CoV-2; assay: morphology score (similarity to uninfected cells); higher = more like uninfected cells; details: 24 h
[2] = test system: Vero E6 infected with SARS-CoV-2; assay: SARS-CoV-2 infection rate relative to infected DMSO; higher = more infection, active = 60 or less; details: 24 h

| Compound | morphology score [1] | SARS-CoV-2 infection rate [2] |
| --- | --- | --- |
| N#Cc1ccc(COC[C@H]2O[C@@H](n3c(NCc4ccc(Cl)c(Cl)c4)nc4c(N)ncnc43)[C@H](O)[C@@H]2O)cc1 (10 µM) | 0.0983 | 106% (inactive) |
| Nc1nc2cc(-c3ccc4ncc(C(=O)N5CCOCC5)n4c3)ccc2o1 (10 µM) | 0.241 | 92% (inactive) |
| CC(C)CN(C[C@@H](OP(=O)(O)O)[C@H](Cc1ccccc1)NC(=O)O[C@H]1CCOC1)S(=O)(=O)c1ccc(N)cc1 [fosamprenavir] (10 µM) | -0.123 | 109% (inactive) |
| Oc1ncnc2[nH]ncc12 [allopurinol] (10 µM) | -0.0914 | 108% (inactive) |
| CCOc1nc2cccc(C(=O)OCc3oc(=O)oc3C)c2n1Cc1ccc(-c2ccccc2-c2noc(=O)[nH]2)cc1 [azilsartan-medoxomil] (10 µM) | -0.168 | 116% (inactive) |
| Cc1ccc(OCCSc2ncccn2)c(Br)c1 (10 µM) | 0.0756 | 104% (inactive) |
| O=C(NOCC(O)CO)c1cc(Br)c(F)c(F)c1Nc1ccc(I)cc1F (stereo unspecified) (0.833333 µM) | -0.0489 | 112% (inactive) |
| NC(=O)N/N=C/c1ccc([N+](=O)[O-])o1 [nitrofurazone] (10 µM) | 0.187 | 105% (inactive) |
| CN(C)C(=O)Nc1cccc(-c2ccc(N(C)C)cc2)c1 [atglistatin] (10 µM) | 0.11 | 98% (inactive) |
| CCN(CC)CCOC(=O)C(Cc1cccc2ccccc12)CC1CCCO1 (mixture of isomers) [naftidrofuryl] (10 µM) | 0.14 | 104% (inactive) |
| CCOc1ccc(Cc2cc([C@@H]3O[C@H](SC)[C@@H](O)[C@H](O)[C@H]3O)ccc2Cl)cc1 [sotagliflozin] (10 µM) | -0.0387 | 114% (inactive) |
| NCc1c[nH]c(=S)n1[C@H]1CCc2c(F)cc(F)cc2C1 [nepicastat] (10 µM) | -0.046 | 104% (inactive) |
| CCNC(=O)N1CCN(CCCC(c2ccc(F)cc2)c2ccc(F)cc2)CC1 [amperozide] (10 µM) | -0.101 | 108% (inactive) |
| NC1=NCC2c3ccccc3Cc3ccccc3N12 (stereo unspecified) [epinastine] (10 µM) | 0.0427 | 114% (inactive) |
| Cc1cc(CCCOc2c(C)cc(-c3noc(C(F)(F)F)n3)cc2C)on1 [pleconaril] (10 µM) | -0.0431 | 108% (inactive) |
| O=C(C1CCCCC1)N1CC(=O)N2CCc3ccccc3C2C1 (stereo unspecified) [praziquantel] (10 µM) | 0.151 | 106% (inactive) |
| COc1ccc2[nH]c([S+]([O-])Cc3ncc(C)c(OC)c3C)nc2c1 (stereo unspecified) [omeprazole] (10 µM) | 0.0924 | 104% (inactive) |

| Compound | morphology score [1] | SARS-CoV-2 infection rate [2] |
| --- | --- | --- |
| CN1c2ccccc2C(NCCCCCCC(=O)O)c2ccc(Cl)cc2S1(=O)=O (stereo unspecified) [tianeptine] (10 µM) | 0.237 | 104% (inactive) |
| CCn1c(=O)/c(=C2\Sc3ccccc3N2C)s/c1=C\c1cccc[n+]1CC (10 µM) | 0.136 | 106% (inactive) |
| O=C(NCc1ccncc1)C12CC3CC(C1)CC(c1ccc(Cl)cc1)(C3)C2 (10 µM) | 0.00848 | 97% (inactive) |
| CC(=O)O[C@@H]1CC[C@@]2(C)[C@@H](CC[C@]3(C)[C@@H]2C(=O)C=C2[C@@H]4[C@@H](C)[C@H](C)CC[C@]4(C)CC[C@]23C)[C@@]1(C)C(=O)O [acetyl-11-keto-beta-boswellic-acid] (10 µM) | 0.104 | 105% (inactive) |
| C[C@H]1NCc2cc(-c3ccc4c(=O)c(C(=O)O)cn(C5CC5)c4c3OC(F)F)ccc21 [garenoxacin] (10 µM) | 0.0451 | 102% (inactive) |
| CC(C)(O)CC(=O)NCCn1ccc2ncnc(Nc3ccc(Oc4cccc(C(F)(F)F)c4)c(Cl)c3)c21 (10 µM) | -0.138 | 114% (inactive) |
| CNC(=O)c1ccccc1Nc1nc(Nc2ccc(N3CCOCC3)cc2OC)ncc1Cl (10 µM) | -0.217 | 97.5% (inactive) |
| CN(C)[C@@H]1C(O)=C(C(N)=O)C(=O)[C@@]2(O)C(O)=C3C(=O)c4c(O)ccc(Cl)c4[C@@](C)(O)[C@H]3C[C@@H]12 (10 µM) | 0.129 | 102% (inactive) |
| CCCCCCCCCCCCCC(=O)[O-].CCCCCCCCCCCCCC(=O)[O-].N[C@@H]1CCCC[C@H]1N.[Pt+2] [miriplatin] (10 µM) | 0.0834 | 114% (inactive) |
| CC(C)COC(=O)c1ccc(N)cc1 [isobutamben] (10 µM) | 0.0167 | 106% (inactive) |
| CC(C)=CCC/C(C)=C/CC/C(C)=C/CSc1ccccc1C(N)=O [farnesyl-thiosalicylic-acid-amide] (10 µM) | 0.012 | 110% (inactive) |
| Cc1ccnc(NS(=O)(=O)c2ccc(N)cc2)n1 [sulfamerazine] (10 µM) | 0.0324 | 108% (inactive) |
| CC(=O)NC[C@H]1CN(c2ccc(N3CCN(C(=O)CO)CC3)c(F)c2)C(=O)O1 [eperezolid] (10 µM) | 0.0417 | 112% (inactive) |
| O=C(O)CCc1c(C(=O)O)[nH]c2cc(Cl)cc(Cl)c12 (10 µM) | -0.0263 | 104% (inactive) |
| NC(=O)CN1CC[C@@H](NC(=O)[C@@H]2CCCN2)C1=O (10 µM) | 0.096 | 110% (inactive) |
| Cc1cc(NS(=O)(=O)c2ccc(N)cc2)no1 [sulfamethoxazole] (10 µM) | 0.128 | 94.5% (inactive) |
